Results on 6 compounds are retold here after PubChem BioAssay (NCI).

Holding throughout (assay): NCI-60 one-dose screen, 48 h (100 = growth as untreated, 0 = no growth, -100 = all killed)
Conditions in all cases: 10 µM unless noted

In assay [1] the test system is HCT-15 colon.
For assay [2], the system named is HT29 colon.
Assay [3] relates to SNB-75 CNS.
Assay [4] relates to SNB-19 CNS.
Assay [5] has as its system U251 CNS.
Assay [6] has as its system PC-3 prostate.
Assay [7] relates to SK-MEL-5 melanoma.
For assay [8], the system named is UACC-62 melanoma.
Assay [9] has as its system LOX IMVI melanoma.
The test system of assay [10] is SK-MEL-2 melanoma.
Assay [11] has as its system EKVX NSCLC.
Assay [12] relates to SN12C renal.
Assay [13] has as its system UO-31 renal.
Assay [14] relates to TK-10 renal.
Assay [15] relates to ACHN renal.
For assay [16], the system named is A498 renal.
Assay [17] has as its system CCRF-CEM leukemia.
The test system of assay [18] is MOLT-4 leukemia.
Assay [19] concerns SK-MEL-28 melanoma.
Assay [20] deals with CAKI-1 renal.

Where “and” joins values, the source holds several entries; their conditions need not be identical. Equal values may be shown once. The panel holds about 83,000 compounds, 20% with a hit somewhere; the sample as a whole holds those more often.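 The endpoint reported here, percent growth, reads 100 for growth as untreated, 0 for no net growth and -100 for all cells dead.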 Calls of active or inactive are those of the source. Rule for the calls: active = growth percent below 10; inactive = the rest.

As for `COc1ccc(NC(=S)Nc2ccccn2)cc1`, the growth in assay [1] was 98.6% (inactive); in assay [2], 107% (inactive); in assay [3], 152% (inactive); in assay [4], 98.9% (inactive); in assay [5] it was 93.6% (inactive); in [6], 97.2% (inactive). The growth in assay [7] was 98.9% (inactive); in assay [8], 103% (inactive); in assay [9], 89.8% (inactive); in assay [10], 94.6% (inactive); in assay [11], 96.5% (inactive); in [12] it was 100% (inactive). The growth in assay [13] was 93.7% (inactive); in assay [14], 102% (inactive); in assay [15] it was 97.7% (inactive); in assay [16] it was 83% (inactive); in assay [17], 90.8% (inactive); in assay [18], 91% (inactive).
For the compound `Oc1c(Cl)cc(Cl)cc1Sc1cc(Cl)cc(Cl)c1O`, the growth is 8.23% (active) and 78.1% (inactive) in assay [1]; 66.2% (inactive) and 15.8% (inactive) and 108% (inactive) in assay [2]; 97.2% (inactive) and 55.2% (inactive) and 100% (inactive) in [3]; 43.4% (inactive) and -0.0882% (active) and 74.5% (inactive) in assay [4]; 48.8% (inactive) and 8.95% (active) and 71.5% (inactive) in [5]; 10.7% (inactive) and 1.87% (active) and 48% (inactive) in assay [6]. For the same compound, the growth in assay [7] is 48% (inactive) and 51% (inactive); in assay [8], 19.1% (inactive) and -29% (active) and 50.2% (inactive); in assay [9], 80.7% (inactive) and 41.3% (inactive) and 96% (inactive); in assay [10], -21.7% (active) and -41% (active) and 79.7% (inactive); in assay [11] it was 50% (inactive) and 23.4% (inactive) and 89% (inactive); in assay [12], 26.8% (inactive) and -26.6% (active) and 72.8% (inactive). For the same compound, the growth is 73.2% (inactive) and 36.9% (inactive) and 85.2% (inactive) in assay [13]; 46.9% (inactive) and -11.2% (active) and 87.2% (inactive) in assay [14]; 15.2% (inactive) and 105% (inactive) in [15]; 54.4% (inactive) and 42.3% (inactive) and 69.5% (inactive) in assay [16]; 23.1% (inactive) and 9.78% (active) and 61.2% (inactive) in assay [17]; 38.7% (inactive) and 16.2% (inactive) and 91% (inactive) in [18].
In the case of `CCN(CC)CCc1nc(-c2ccccc2)no1`, the growth is 64.3% (inactive) and 93.3% (inactive) in assay [2]; 82.1% (inactive) and 72.2% (inactive) in assay [3]; 89.7% (inactive) and 94.2% (inactive) in assay [4]; 52.7% (inactive) and 99.4% (inactive) in [5]; 81.3% (inactive) and 96.7% (inactive) in [6]; 84.6% (inactive) and 116% (inactive) in [7]. The growth in [8] is 77% (inactive) and 95.9% (inactive); in assay [9], 63.9% (inactive) and 94.6% (inactive); in [19], 89.5% (inactive) and 106% (inactive); in [10], 98% (inactive) and 104% (inactive); in assay [11] it was 90.6% (inactive) and 98.4% (inactive); in assay [12] it was 68% (inactive) and 80.8% (inactive). The growth in assay [13] was 65.9% (inactive) and 68.2% (inactive); in [14], 85.1% (inactive) and 107% (inactive); in assay [15] it was 83.2% (inactive) and 110% (inactive); in [20], 92.3% (inactive) and 88.2% (inactive); in assay [16], 108% (inactive) and 110% (inactive); in assay [17] it was 44.2% (inactive) and 90.8% (inactive). In addition, the growth in [18] was 101% (inactive).
Turning to `O=C=NC(c1ccccc1)(c1ccccc1)c1ccccc1`, the growth in assay [2] was 99.9% (inactive); in assay [3] it was 84.7% (inactive); in [4], 107% (inactive); in assay [5] it was 99.4% (inactive); in assay [6] it was 102% (inactive); in [7] it was 114% (inactive). For the same compound, the growth in assay [8] was 101% (inactive); in assay [9], 102% (inactive); in assay [19] it was 114% (inactive); in assay [10], 118% (inactive); in assay [11], 111% (inactive); in assay [12], 102% (inactive). The growth in assay [13] is 71.9% (inactive); in [14] it was 110% (inactive); in assay [15] it was 99.2% (inactive); in [20], 91.7% (inactive); in [16], 116% (inactive); in assay [17], 102% (inactive). Further, the growth in assay [18] is 92.2% (inactive).
With `CN(C)c1ccc(C(Cc2ccc3ccccc3n2)Cc2ccc3ccccc3n2)cc1`, the growth in [1] is 51.1% (inactive) and 78.8% (inactive); in assay [2], 0.736% (active) and 59.7% (inactive); in [3], 110% (inactive) and 88.5% (inactive); in [4] it was 61% (inactive) and 89.3% (inactive); in assay [5] it was 43.5% (inactive) and 81.2% (inactive); in [6] it was 16% (inactive) and 61.5% (inactive). The growth was 19.8% (inactive) and 76.7% (inactive) in [7]; 44.5% (inactive) and 73% (inactive) in assay [8]; 31.3% (inactive) and 81.8% (inactive) in assay [9]; 70% (inactive) and 88.5% (inactive) in assay [10]; 49.2% (inactive) and 72.9% (inactive) in [11]; 48.7% (inactive) and 81.6% (inactive) in assay [12]. The growth in assay [14] was 74.1% (inactive) and 121% (inactive); in assay [15], 50.5% (inactive) and 89.6% (inactive); in assay [16], 33.7% (inactive) and 59.3% (inactive); in [17], 41.7% (inactive) and 67.4% (inactive); in [18], 11.4% (inactive) and 74.6% (inactive).
With `CN1CCN(Cc2occc(=O)c2O)CCN(C)CCN(Cc2occc(=O)c2O)CC1`, the growth in [1] is 107% (inactive) and 36% (inactive); in [2], 96.3% (inactive) and 11.1% (inactive); in assay [3], 100% (inactive); in assay [4], 98% (inactive) and 87.6% (inactive); in [5], 94.8% (inactive) and 23.1% (inactive); in assay [6], 80.3% (inactive) and 35.6% (inactive). Further, the growth in [7] was 81.4% (inactive) and 47.8% (inactive); in [9], 99.1% (inactive) and 43% (inactive); in assay [19], 64.4% (inactive); in assay [10], 105% (inactive) and 64.9% (inactive); in assay [11], 104% (inactive) and 62.8% (inactive); in assay [12], 87.9% (inactive) and 82.7% (inactive). The growth in assay [13] was 92.2% (inactive) and 66.6% (inactive); in assay [14], 100% (inactive) and 65.2% (inactive); in assay [15], 106% (inactive) and 94% (inactive); in assay [20] it was 99.7% (inactive) and 42.1% (inactive); in assay [16] it was 95.8% (inactive) and 13% (inactive); in assay [17], 91.5% (inactive) and 49% (inactive). For the same compound, in assay [18], the growth was 97.2% (inactive) and 47.9% (inactive).
